Source: PubChem BioAssay (NCI)
Compounds without any hit were thinned out: in the full panel of roughly 83,000, 20% have a hit.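 Growth was measured after 48 h exposure to one concentration of compound in 96-well plates. Values under 10 count as active.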 Calls of active or inactive are those of the source.

Test system: MDA-MB-468 breast
Test: NCI-60 one-dose screen, 48 h (100 = growth as untreated, 0 = no growth, -100 = all killed)
Settings: 10 µM unless noted

SMILES | growth
COc1ccc(C(=O)/C=C/c2cccc([N+](=O)[O-])c2)c(OC)c1 | -3.24% (active)
CC(=O)NC(C)(C)C(=O)N[C@@H](C)C(=O)NC(C)(C)C(=O)N[C@@H](C)C(=O)NC(C)(C)C(=O)N[C@@H](C)C(=O)N[C@@H](CCC(N)=O)C(=O)NC(C)(C)C(=O)N[C@H](C(=O)NC(C)(C)C(=O)NCC(=O)N[C@@H](CC(C)C)C(=O)NC(C)(C)C(=O)N1CCC[C@H]1C(=O)N[C@H](C(=O)NC(C)(C)C(=O)NC(C)(C)C(=O)N[C@@H](CCC(N)=O)C(=O)N[C@@H](CCC(N)=O)C(=O)N[C@H](CO)CC1CCCCC1)C(C)C)C(C)C | 3.04% [5 µM] (active)
C/C(=N\NC(=S)N1CCCCC1)c1ccccn1 | -27.4% (active)
Cc1cccc(Oc2ccc(Nc3ncnc4ccc(NC(=O)CN(C)C)cc34)cc2Cl)c1 | -45.2% (active)
C#C[C@]1(O)CC[C@H]2[C@@H]3CC=C4c5sc(Nc6ccc(C)cn6)nc5CC[C@]4(C)[C@H]3CC[C@@]21C | -23.1% (active)
COc1cccc(/C=C(/C)c2ccc3cccc(OC)c3[o+]2)c1O | 95.9% (inactive)
O=C1c2cccnc2C(=O)c2c1c(C(=O)NCCn1ccnc1)c1ccccn21 | -6.68% (active)
C=C1CCC2(C#N)[C@H]3[C@H](CC[C@@H]2C)[C@@H](C)C[C@@H](CC(C)(C)NC(=O)CN2CCC2=O)[C@H]13 (stereo partly specified) | 58% (inactive)
COC(=O)c1cc2cc(-c3ccc(OC)cc3)cnc2[nH]1 | 17.4% (inactive)
COc1ccc(/C=C2/SC(=Nc3c(C)nn(-c4ccccc4)c3N)NC2=O)cc1 | 7.17% (active)
CN(C)c1ccc(S(=O)(=O)O)cc1 | 106% (inactive)
CC1CCN(CCCCCOc2ccc3oc4ccc(Cl)cc4c(=O)c3c2)CC1 | 54.5% (inactive)
Cn1/c(=N/NC(N)=S)ccc2ccccc21 | 24.9% (inactive)
O=C(/C=C/C12c3ccccc3C(c3ccccc31)C1C(=O)NC(=O)C12)c1ccncc1 (stereo unspecified) | 6.35% (active)
O=C1Nc2ccc(Br)cc2/C1=N/c1nc(-c2ccccc2)cs1 | 99.8% (inactive)
NC(N)=N/N=C/c1ccc(Cl)cc1 | 44% (inactive)
O=C(Nc1ccc(S(=O)(=O)NC2CCCCCC2)cc1)C(c1ccccc1)S(=O)(=O)c1ccc(F)cc1 (stereo unspecified) | -14.5% (active)
COc1ccc(/C(C)=C(\c2ccc(Cl)cc2)c2ccc(OCCN3CCCCC3)cc2)cc1 | 55.5% (inactive)

SMILES | growth
CCOC(=O)C1=C(C)Nc2nc3ccccc3n2C1c1cccc(Br)c1 (stereo unspecified) | 54.2% (inactive)
CN(C)CC/C=C1\c2ccccc2Sc2ccc(Cl)cc21 | 8.92% (active)
Cn1ncc2c(=O)nc3c(-c4ccccc4)n[nH]n3c21 | 101% (inactive)
Cc1c2c(cc[n+]1Cc1ccccc1)c1ccc(OCc3ccccc3)cc1n2Cc1ccccc1 | -42.3% (active)
COc1cc(/C=C2\CCCC3=C2NC(C)=NC3c2cc(OC)c(OC)c(OC)c2)cc(OC)c1OC (stereo unspecified) | -4.61% (active)
CCOC(=O)OCC(=O)[C@@]1(O)CC[C@H]2[C@@H]3CCC4=CC(=O)CC[C@]4(C)[C@H]3[C@@H](O)C[C@@]21C | 123% (inactive)
COc1cc(-c2cc(/C=C/C(=O)c3ccc4c(c3)OCO4)[nH]n2)cc(OC)c1OC | -4.54% (active)
Cc1c(N2CCCCC2)[nH]c2ccccc12 | 121% (inactive)
CCOC(=O)c1c2c(n3ccc(NC(=O)CCN4CCOCC4)cc13)C(=O)c1ncccc1C2=O | 49.7% (inactive)
COC(=O)/C(CCC=C(C)C)=C1\[C@@H](OC(C)=O)C[C@@]2(C)[C@H]1C[C@@H](O)[C@H]1[C@@]3(C)CC[C@H](NCCO)[C@@H](C)[C@@H]3CC[C@@]12C | 104% (inactive)
CCC1CCc2nc3sc(C(=O)Nc4ccccc4C)c(N)c3cc2C1 (stereo unspecified) | -0.179% (active)
Cc1cccc2nnc(-c3ccccc3)n12 | 106% (inactive)
CSc1cccc(NC(=O)Nc2nc3c(C)cccc3s2)c1 | 84.6% (inactive)
CCN1CCCC(N2c3ccccc3Sc3ccccc32)C1 (stereo unspecified) | 116% (inactive)
CCN(CC)CCCC(C)Nc1c(-c2ccccc2)cnc2cc(Cl)ccc12 (stereo unspecified) | 44.4% (inactive)
OC(COc1ccccc1Cl)CN1CCN(c2cccc(Cl)c2)CC1 (stereo unspecified) | 103% (inactive)
O=C(NCCOCCOCCNc1cccc2c1C(=O)N(C1CCCNC1=O)C2=O)c1cc2c(o1)C(=O)c1ccccc1C2=O (stereo unspecified) | -36.6% (active)
Nc1cc(Br)c(-c2nnc(CCC(=O)c3nc4ccccc4[nH]3)o2)c(Br)c1 | 16.9% (inactive)
